According to PubChem BioAssay (NCI):
The panel holds about 83,000 compounds, 20% with a hit somewhere; the sample as a whole holds those more often.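 The endpoint reported here, percent growth, reads 100 for growth as untreated, 0 for no net growth and -100 for all cells dead.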 A number with no mark means an inactive call. Activity calls are given as the source filed them. The calls were made as follows: active = growth percent below 10; inactive = the rest.

Columns and labels:
Assay in all cases: NCI-60 one-dose screen, 48 h (100 = growth as untreated, 0 = no growth, -100 = all killed)
Settings in all cases: 10 µM unless noted
[1] = system: SR leukemia
[2] = system: RPMI-8226 leukemia
[3] = system: OVCAR-8 ovarian
[4] = system: OVCAR-5 ovarian
[5] = system: OVCAR-4 ovarian
[6] = system: IGROV1 ovarian
[7] = system: OVCAR-3 ovarian
[8] = system: HS 578T breast
[9] = system: NCI/ADR-RES ovarian
[10] = system: T-47D breast
[11] = system: BT-549 breast
[12] = system: MDA-MB-435 melanoma
[13] = system: SW-620 colon
[14] = system: MCF7 breast
[15] = system: HCT-116 colon
[16] = system: HCC-2998 colon
[17] = system: KM12 colon
[18] = system: SK-OV-3 ovarian

Compound	growth [1]	growth [2]	growth [3]	growth [4]	growth [5]	growth [6]	growth [7]	growth [8]	growth [9]	growth [10]	growth [11]	growth [12]	growth [13]	growth [14]	growth [15]	growth [16]	growth [17]	growth [18]
COc1cccc(/C=N/NC(=O)c2ccccc2Nc2ccnc(C(F)(F)F)c2)c1O	30.3%	-18.8% (active)	19.7%	20.7%	27.9%	4.92% (active)	43.2%	44.9%	6.84% (active)	17.6%	25.8%	31.9%	31.9%	3.13% (active)	12.8%	51.2%	38.8%	–
Oc1cccc(-c2nc(N3CCOCC3)c3c4c(sc3n2)CCCC4)c1	70.3%	61%	51.9%	82.7%	45.9%	3.92% (active)	56.9%	10.2%	52.1%	9.18% (active)	45.4%	59.7%	63.3%	42%	–	81.9%	62.6%	–
CC(C)(C)c1cc(C(C)(C)C)cc(S(=O)(=O)Nc2cc3ccccc3cc2C(=O)NCCN)c1	-32.1% (active)	-5.61% (active)	5.01% (active)	94.8%	70.6%	62.3%	70.5%	73.2%	82%	5.06% (active)	101%	0.859% (active)	-78% (active)	-10.6% (active)	11.9%	-38.6% (active)	-33.4% (active)	–
COc1cc(-c2nn(-c3ccc(Br)cc3)cc2C(=O)O)ccc1O	84.1%	95.7%	105%	122%	101%	–	101%	–	104%	98.5%	98.8%	97%	105%	–	97.9%	108%	94.8%	100%
COc1ccc2c(c1)C(=O)/C(=C/c1cccnc1)CC2	30.7%	1.31% (active)	96.8%	93%	93.4%	–	98.6%	115%	94.8%	80.2%	101%	89.5%	102%	45.3%	81.2%	–	66.2%	–
CC(C)(CCCN=C(N)Nc1ccc(Cl)cc1)c1ccc(F)cc1	-13.6% (active)	11%	87.3%	75.8%	54.4%	55.2%	71.2%	83.2%	73.8%	53.9%	82.6%	63%	43.4%	52.9%	28.6%	–	57.5%	–
COc1ccc(C(=O)COc2ccc(/C=C3\COc4ccc(OC)cc4C3=O)cc2)cc1	2.54% (active)	-5.51% (active)	44.3%	108%	92.1%	–	104%	81.7%	80.7%	84.9%	77.6%	77.1%	80.2%	–	64%	–	68.4%	–
CC(=O)OC[C@H]1O[C@H](OC(C)=O)[C@H](NC(=O)/C=C/CCl)[C@@H](OC(C)=O)[C@@H]1OC(C)=O	44.5%	71.7%	81.6%	–	68.2%	93.9%	30.6%	92%	90.7%	69.1%	85.9%	80.4%	–	79.3%	60.4%	–	80.5%	57.2%
CN(C)C(=S)N=Nc1c(O)[nH]c2ccccc12	-17.8% (active)	–	-24.1% (active)	35.3%	14.9%	-58.9% (active)	3.86% (active)	13.4%	-11.6% (active)	25%	30.7%	40.3%	30.2%	17.8%	3.73% (active)	23.9%	25.9%	18.8%
COc1cc2c(cc1O)CC[C@@H]1[C@@H]2CC[C@]2(C)[C@@H](OCCN(C)C)CC[C@@H]12	-11.6% (active)	5.96% (active)	65.6%	–	47%	73.4%	12.5%	27%	17.9%	58.3%	43.5%	-56.8% (active)	13.1%	37.1%	7.27% (active)	–	24.2%	–
C=C(C)C(=O)Nc1ccc(NC(C)C)cc1	96.6%	–	93.5%	117%	111%	120%	121%	141%	112%	100%	156%	117%	105%	146%	105%	–	109%	109%
CCCn1c(=O)[nH]c(N)c([C@H]2c3ccccc3Oc3[nH]c(=O)n(CCC)c(=O)c32)c1=O	4.41% (active)	81.7%	78.9%	–	64.6%	89%	13.8%	92.8%	94.8%	34.7%	42.8%	84.4%	61.2%	26.4%	32.5%	104%	99.8%	104%
O=C(/C=C/C=C/c1ccc2c(c1)OCO2)N/N=C\c1ccc(O)cc1O	21.3%	47.7%	22.8%	–	9.43% (active)	28.9%	9.27% (active)	70.2%	5.15% (active)	23.9%	27.3%	32.6%	26.5%	14.1%	8.67% (active)	38.9%	23.4%	27%
CN1CCN=C1c1ccc(NC(=O)c2ccc(C(=O)Nc3ccc(C4=NCCN4C)cc3)cc2)cc1	89.4%	–	85.7%	87.5%	98.3%	90.1%	109%	80.3%	100%	86.7%	97.5%	108%	102%	76.5%	91.1%	112%	98.7%	96.5%
CCCCC/C(C=C(C#N)C#N)=C/c1ccccc1	7.75% (active)	-14.1% (active)	12.3%	–	86.4%	–	–	–	65%	76.1%	–	27%	59.2%	38.5%	27.7%	88.3%	72.6%	–
Cn1ncc2c(=O)nc3c(-c4ccccc4)n[nH]n3c21	113%	123%	99.8%	109%	100%	–	95.4%	108%	105%	95.6%	–	101%	107%	–	97.6%	99.2%	113%	–
COc1ccc(C2C(C#N)=C(N)Oc3n[nH]c(-c4cccs4)c32)cc1I (stereo not drawn)	53.2%	78.8%	95%	–	108%	–	91.7%	87.5%	96.2%	94.4%	92.1%	66.7%	83.8%	69.4%	91.9%	95.9%	86.2%	92.1%
Cc1ccc(C(SCC(N)C(=O)O)(c2ccccc2)c2ccc(C)cc2)cc1 (stereo not drawn)	-29.8% (active)	–	-32.5% (active)	6.69% (active)	61.5%	-32% (active)	-48% (active)	-45.6% (active)	7.01% (active)	27.1%	30.6%	-23.5% (active)	15.9%	12.3%	6.49% (active)	-20.5% (active)	2.64% (active)	28.6%
